Test results reported in PubChem BioAssay (NCI).
About 79,000 compounds went through this panel and 15% of them were active in at least one assay; those are over-represented in the sample as a whole. Unmarked numbers belong to inactive results. Calls of active or inactive are those of the source. No stated cut-off is given here; in the data, active means growth inhibition above about 70%; inactive means the rest.

Tests used:
[1] = NCI Yeast Anticancer Drug Screen. Data for the rad50 strain (AID 155);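 further: 0% = growth of vehicle-only cultures of the same strain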; conditions: S. cerevisiae rad50 strain growth inhibition, stronger effect = higher value
Outline: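 Relative growth inhibition (compound vs vehicle) was measured in yeast with a defined repair-gene alteration.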

[2] = NCI Yeast Anticancer Drug Screen. Data for the mec2-1 strain (AID 157); conditions: S. cerevisiae mec2-1 strain, stronger effect = higher value
Outline: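 Vehicle-treated cultures served as reference for growth inhibition of compound-exposed mec2-1 yeast.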

[3] = NCI Yeast Anticancer Drug Screen. Data for the sgs1 mgt1 strain (AID 161);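 further: 0% = growth of cultures given vehicle only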; conditions: S. cerevisiae sgs1 mgt1 strain, stronger effect = higher value
Outline: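 Test agents were incubated with a DNA-repair-mutant yeast strain. Growth was then read and compared against vehicle-treated controls.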

[4] = NCI Yeast Anticancer Drug Screen. Data for the cln2 rad14 strain (AID 165);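 further: 0% = growth equal to vehicle treated cultures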; conditions: S. cerevisiae cln2 rad14 strain, stronger effect = higher value
Outline: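 Each compound was tested on cln2 rad14 yeast. Inhibition of growth was calculated against vehicle-exposed controls.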

[5] = NCI Yeast Anticancer Drug Screen. Data for the bub3 strain (AID 167); conditions: S. cerevisiae bub3 mutant strain, stronger effect = higher value
Outline: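 Screening used yeast with an engineered genetic alteration affecting cell cycle control. Compound-exposed cultures were compared with vehicle cultures, and reduced growth was taken as inhibition.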

[6] = NCI Yeast Anticancer Drug Screen. Data for the mlh1 rad18 strain (AID 175); conditions: S. cerevisiae mlh1 rad18 strain growth inhibition, stronger effect = higher value
Outline: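 Vehicle-treated cultures served as the reference for growth inhibition in a yeast strain carrying DNA damage repair alterations exposed to each compound.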

[7] = at 5.0 µM (retest, dose inferred, filed as 0.5)
[8] = at 50.0 µM (retest, dose inferred, filed as 5.0)

SMILES | growth inhibition [1, 7] | growth inhibition [1, 8] | growth inhibition ([1]; at 50.0 µM) | growth inhibition [2, 7] | growth inhibition [2, 8] | growth inhibition ([2]; at 50.0 µM) | growth inhibition [3, 7] | growth inhibition [3, 8] | growth inhibition ([3]; at 50.0 µM) | growth inhibition [4, 7] | growth inhibition [4, 8] | growth inhibition ([4]; at 50.0 µM) | growth inhibition [5, 7] | growth inhibition [5, 8] | growth inhibition ([5]; at 50.0 µM) | growth inhibition [6, 7] | growth inhibition [6, 8] | growth inhibition ([6]; at 50.0 µM)
CC1(Br)Cc2ccccc2C1=O (centres undefined) | 3% | 43% | -2.2% | 4% | 33% | 37.2% | 2% | 31% | 42.3% | 1% | 16% | -35% | -2% | 36% | 70% (active) | 4% | 34% | 20.4%
CCCCCCCCN1CCN(CCCCCCCC)C2CCCCC21 (centres undefined) (tested in a mixture with another compound) | 12% | 95% (active) | 67.2% | 4% | 96% (active) | 44.1% | 25% | 94% (active) | 70.2% (active) | 8% | 71% (active) | 56% | 20% | 99% (active) | 71.5% (active) | 18% | 96% (active) | 77% (active)
CCC[CH2][Sn]([CH2]CCC)[S]CC(N)C(=O)O (centres undefined) | 63% | 98% (active) | 98.5% (active) | 67% | 99% (active) | 98.5% (active) | 56% | 95% (active) | 98.1% (active) | 49% | 98% (active) | 98.1% (active) | 80% (active) | 99% (active) | 98% (active) | 62% | 98% (active) | 97.9% (active)
N#CC(C#N)=NNc1cccc(Cl)c1Cl | 43% | 73% (active) | 90.8% (active) | 48% | 75% (active) | 92.7% (active) | 31% | 100% (active) | 93.2% (active) | 71% (active) | 100% (active) | 90.7% (active) | 25% | 100% (active) | 91.8% (active) | 41% | 66% | 90.2% (active)
C/C=C(\C)C(=O)OC1CC(C)(C)CC2C3=CCC4C5(C)CCC(=O)C(C)(C)C5CCC4(C)C3(C)CCC12C(=O)O (centres undefined) (tested in a mixture with another compound) | 1% | 78% (active) | 86% (active) | -9% | 70% (active) | 84.7% (active) | 5% | 77% (active) | 89.2% (active) | 38% | 88% (active) | 87.9% (active) | 1% | 82% (active) | 86% (active) | 26% | 82% (active) | 84.3% (active)
C1CN1[PH+](N1CC1)N1CC1.C1CN1[PH+](N1CC1)N1CC1.[I][Pt][I] | 2% | 20% | 66.5% | 0% | 20% | 14.8% | 2% | 30% | 59.8% | 1% | 14% | 21.8% | 2% | 21% | 22.7% | 5% | 44% | 73.8% (active)
Cc1cc(N(CCCl)CCCl)ccc1C=Nc1ccc(-c2csc(Cc3ccccc3)n2)c(Cl)c1 | 5% | 89% (active) | 92.7% (active) | -7% | 96% (active) | 94.5% (active) | 2% | 97% (active) | 94.2% (active) | -18% | 91% (active) | 91.1% (active) | 6% | 94% (active) | 89.2% (active) | -17% | 94% (active) | 93.7% (active)
O=P(c1cccc(C(F)(F)F)c1)(c1cccc(C(F)(F)F)c1)c1cccc(C(F)(F)F)c1.O=P(c1cccc(C(F)(F)F)c1)(c1cccc(C(F)(F)F)c1)c1cccc(C(F)(F)F)c1.[Cl][Sn]([Cl])([Cl])[Cl] | 3% | 79% (active) | 31.7% | 3% | 83% (active) | 18.5% | 3% | 79% (active) | -5.9% | -10% | 73% (active) | 62.8% | 4% | 89% (active) | 48.8% | 9% | 81% (active) | 61.1%
Nc1cc2[nH]cnc2c([Se])n1 | -155% | -6% | 56% | -39% | -11% | 62.9% | -54% | 19% | 48% | -60% | -33% | 7.45% | -75% | 21% | 57.5% | -141% | -29% | 83.8% (active)
CCC[CH2][Sn]1([CH2]CCC)[O]CC(COc2c(Cl)cc(Cl)cc2Cl)[O]1 (centres undefined) | 94% (active) | 94% (active) | 91.2% (active) | 92% (active) | 92% (active) | 91.3% (active) | 97% (active) | 97% (active) | 90.2% (active) | 89% (active) | 89% (active) | 90% (active) | 89% (active) | 89% (active) | 92.5% (active) | 91% (active) | 91% (active) | 89.8% (active)
CCC1(O)C(=O)OCc2c1cc1n(c2=O)Cc2cc3cc(C)ccc3nc2-1 (centres undefined) | 94% (active) | 83% (active) | 82.2% (active) | 36% | 64% | 83.9% (active) | 31% | -19% | 47.1% | 17% | -4% | 18.9% | -1% | -25% | 18.8% | 36% | 61% | 64.7%
O=C(OCCl)c1ccccc1 | 11% | -4% | 3.9% | -1% | -2% | -5.6% | -4% | 1% | 13.5% | 7% | -4% | 45.5% | 8% | 13% | -7.7% | 6% | 5% | 15.7%
COc1cc(/C=C(/C)[N+](=O)[O-])ccc1O | 90% (active) | 99% (active) | 99.1% (active) | 13% | 100% (active) | 99.6% (active) | 42% | 54% | 99.5% (active) | 19% | 99% (active) | 98.6% (active) | 14% | 99% (active) | 99.1% (active) | 59% | 99% (active) | 99.2% (active)
